Measurements taken from PubChem BioAssay.
Active and inactive are the calls of the source. The rule behind the calls is not given here. Non-standard residues stand in square brackets, D forms with d. Residues, ends and D or L forms follow the SMILES beside them. Orn = NCCC[CH](N)C(=O)O

These molecules were tested on Aerobactin synthetase IucA (Klebsiella pneumoniae hvKP1) (assay: IucA enzyme inhibition, primary screen, biochemical, Spectrum library (AID 1346200;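 note: 100% = wells without compound and 0% = wells lacking enzyme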)). Conditions: malachite green pyrophosphate, A620, at 8 µM, stronger effect = lower value.

Compound	activity remaining
CC(C)CC1NC(=O)C(CCCN)NC(=O)C(C(C)C)NC(=O)C(Cc2ccc(O)cc2)NC(=O)C(CCC(=O)O)NC(=O)C(CC(=O)O)NC(=O)C(Cc2ccccc2)NC(=O)C(Cc2ccccc2)NC(=O)C2CCCN2C(=O)C(Cc2ccccc2)NC1=O (stereo not given) (cyclo(DEYV[Orn]LFPFF); configuration not given here)	113% (inactive)
COc1ccc(C(=O)CC(=O)c2ccc(C(C)(C)C)cc2)cc1	104% (inactive)
COc1cc(OC)c2c(OC)c(-c3ccc4c(c3)OCO4)c(=O)oc2c1	95.4% (inactive)
CCCCCC(C)N (stereo not given)	111% (inactive)
CCOC(=O)c1ccc(N)cc1	113% (inactive)
